Only a sample is shown.
aSyn 5UTR act – Activators via SNCA 5'UTR binding, MLPCN. hit rate 7.1% among 300,000. AID 1814, 2009. activity score, % (tested at 7.5 µM), hits read low. alpha-synuclein 5'UTR reporter, activators screen; in the data active = activity score below about -60%
Active calls of the source: *.

How did CCOc1ccc(-c2nnc(SCC(=O)Nc3ccc4c(c3)c3ccccc3n4CC)n2N)cc1 do in these assays?
aSyn 5UTR act: 84

What do the screens show for `C/C(=N\Nc1ccccc1)c1cccc(N)c1`?
aSyn 5UTR act: -92*

What do the screens show for `O=c1oc2ccccc2cc1NCc1ccccc1O`?
aSyn 5UTR act: -176*

How did O=C(O)/C=C/C(=O)Nc1ccc2nccnc2c1 do in these assays?
aSyn 5UTR act: -75*

How did N/C(=N\OC(=O)COc1cc(Cl)c(Cl)cc1Cl)c1ccccn1 do in these assays?
aSyn 5UTR act: -150*

Results for Cc1ccc(-c2cc(=O)c3cc(Cl)ccc3[nH]2)cc1 ?
aSyn 5UTR act: -92*

How did C/C(CC(C)C)=N\NC(=O)Nc1ccccc1 do in these assays?
aSyn 5UTR act: -69*

How did Cc1ccc(/C=C/C(=O)c2ccc(C)cc2)cc1 do in these assays?
aSyn 5UTR act: -150*

Results for O=C(Nc1nccs1)c1ccc(NC(=O)c2ccco2)cc1 ?
aSyn 5UTR act: -142*

What do the screens show for `Cc1cccc(OCCCn2c(CO)nc3ccccc32)c1`?
aSyn 5UTR act: -84*

Results for COc1ccc(C(=O)Nc2ccc(/C(C)=N/NC(=O)c3ccccc3O)cc2)cc1OC ?
aSyn 5UTR act: -69*

Results for CC(C)c1ccc2[nH]c(O)c(N=NC(=O)c3ccc(CSc4nncn4C)cc3)c2c1 ?
aSyn 5UTR act: -72*

Results for CC(C)(C)NC(=O)COC(=O)c1ccccc1Nc1ccc(SC(F)F)cc1 ?
aSyn 5UTR act: -145*

How did Cc1ccc(/C=N/NC(=O)Cc2ccc(Cl)cc2)c(O)c1 do in these assays?
aSyn 5UTR act: 66

How did CC1CCCC(C)N1CCCNC(=O)c1cc2c(s1)-c1ccccc1OC2 (stereo unspecified) do in these assays?
aSyn 5UTR act: 70

How did Nc1ccccc1NC(=O)NC(=O)c1ccccc1 do in these assays?
aSyn 5UTR act: -169*

How did O=C(/C=C/c1cccc(Oc2ccccc2)c1)N1CCOCC1 do in these assays?
aSyn 5UTR act: -95*

Results for COc1cccc(C(=O)NC(=S)Nc2ccc(N(C)C)cc2)c1 ?
aSyn 5UTR act: -185*

What do the screens show for `C=CCNc1nc(-c2ccc([N+](=O)[O-])cc2)cs1`?
aSyn 5UTR act: -182*

What do the screens show for `CC1SCC(=NOCc2ccccc2)CS1` (stereo unspecified)?
aSyn 5UTR act: -89*

Results for Nc1ccc(C(=O)n2c3ccccc3c3ccccc32)cc1 ?
aSyn 5UTR act: 117

Results for Cc1ccc(OCC(=O)O/N=C(\N)c2ccncc2)c(C)c1 ?
aSyn 5UTR act: -182*

What do the screens show for `O=C(Nc1ccc(F)cc1)Nc1csc2ccccc12`?
aSyn 5UTR act: -87*

What do the screens show for `CCOc1ccc(NC(=O)Nc2ccon2)cc1`?
aSyn 5UTR act: -116*

What do the screens show for `Cn1nccc1C(=O)Nc1ccc2c(c1)OCO2`?
aSyn 5UTR act: -115*

What do the screens show for `Cc1ccc(OCCn2cnc3ccccc3c2=O)c([N+](=O)[O-])c1`?
aSyn 5UTR act: -157*

Results for O=C(Nc1ccc2oc(-c3cccc(F)c3)nc2c1)c1ccccc1F ?
aSyn 5UTR act: -120*

What do the screens show for `COC(=O)C1C(=O)c2c([nH]c(C(=O)OC3CCCCCC3)c2C)CC1C` (stereo unspecified)?
aSyn 5UTR act: -115*

What do the screens show for `COCCCNc1nc(N)c([N+](=O)[O-])c(Nc2cc(OC)ccc2OC)n1`?
aSyn 5UTR act: 55

Results for O=C(Cn1nnc2ccccc21)NCc1ccccc1 ?
aSyn 5UTR act: -100*

What do the screens show for `Cc1cc(C)n2nc(-c3ccc(F)cc3)nc2n1`?
aSyn 5UTR act: -109*

What do the screens show for `Cc1ccc2oc(-c3ccc(C)c(NC(=S)NC(=O)c4cccs4)c3)nc2c1`?
aSyn 5UTR act: -193*

Results for O=C(O)c1ccc2cc(-c3ccccc3)[nH]c2c1 ?
aSyn 5UTR act: 66

What do the screens show for `COCCn1c(=O)c2c(nc3n2CC(C)CN3CCc2ccccc2)n(C)c1=O` (stereo unspecified)?
aSyn 5UTR act: 67

What do the screens show for `COc1ccc(-n2ncc(Cl)c(Cl)c2=O)cc1`?
aSyn 5UTR act: -155*

Results for COc1ccc(-c2nc(-c3ccc(NC(=O)c4ccncc4)cc3)no2)cc1OC ?
aSyn 5UTR act: -155*

How did Cc1ccc(C)c(NC(=S)NNC(=O)c2csc(C(C)C)c2)c1 do in these assays?
aSyn 5UTR act: -100*

Results for COc1ccc(-c2ccc(SCC(=O)NCc3ccco3)nn2)cc1 ?
aSyn 5UTR act: -78*

Results for COc1ccc(NC(=O)c2cc3c(-c4ccc(OC)c(OC)c4)nn(C)c3s2)cc1OC ?
aSyn 5UTR act: -70*

Results for C/C(=N\NC(=O)c1ccccn1)C12CC3CC(CC(C3)C1)C2 ?
aSyn 5UTR act: -131*

How did O=c1c2ccccc2nnn1-c1ccc(Br)cc1 do in these assays?
aSyn 5UTR act: -169*

Results for NC(=O)c1ccccc1NC(=O)COc1ccc(Cl)cc1 ?
aSyn 5UTR act: -101*
